Laboratory results: article PMC4336329 (PLoS ONE, 2015)
Out of some 310,000 compounds screened, about 2,200 (0.71%) showed an effect of 50% or more. The effect is printed as a negative number. The sample as a whole holds a higher share of strong results than the screen did.

target: human ether-à-go-go-related gene (hERG) potassium channel (human, UniProt Q12809); assay: primary screen, population patch clamp on CHO cells stably expressing hERG; higher = less effect of the substance
Sequence (Q12809 whole entry, looked up): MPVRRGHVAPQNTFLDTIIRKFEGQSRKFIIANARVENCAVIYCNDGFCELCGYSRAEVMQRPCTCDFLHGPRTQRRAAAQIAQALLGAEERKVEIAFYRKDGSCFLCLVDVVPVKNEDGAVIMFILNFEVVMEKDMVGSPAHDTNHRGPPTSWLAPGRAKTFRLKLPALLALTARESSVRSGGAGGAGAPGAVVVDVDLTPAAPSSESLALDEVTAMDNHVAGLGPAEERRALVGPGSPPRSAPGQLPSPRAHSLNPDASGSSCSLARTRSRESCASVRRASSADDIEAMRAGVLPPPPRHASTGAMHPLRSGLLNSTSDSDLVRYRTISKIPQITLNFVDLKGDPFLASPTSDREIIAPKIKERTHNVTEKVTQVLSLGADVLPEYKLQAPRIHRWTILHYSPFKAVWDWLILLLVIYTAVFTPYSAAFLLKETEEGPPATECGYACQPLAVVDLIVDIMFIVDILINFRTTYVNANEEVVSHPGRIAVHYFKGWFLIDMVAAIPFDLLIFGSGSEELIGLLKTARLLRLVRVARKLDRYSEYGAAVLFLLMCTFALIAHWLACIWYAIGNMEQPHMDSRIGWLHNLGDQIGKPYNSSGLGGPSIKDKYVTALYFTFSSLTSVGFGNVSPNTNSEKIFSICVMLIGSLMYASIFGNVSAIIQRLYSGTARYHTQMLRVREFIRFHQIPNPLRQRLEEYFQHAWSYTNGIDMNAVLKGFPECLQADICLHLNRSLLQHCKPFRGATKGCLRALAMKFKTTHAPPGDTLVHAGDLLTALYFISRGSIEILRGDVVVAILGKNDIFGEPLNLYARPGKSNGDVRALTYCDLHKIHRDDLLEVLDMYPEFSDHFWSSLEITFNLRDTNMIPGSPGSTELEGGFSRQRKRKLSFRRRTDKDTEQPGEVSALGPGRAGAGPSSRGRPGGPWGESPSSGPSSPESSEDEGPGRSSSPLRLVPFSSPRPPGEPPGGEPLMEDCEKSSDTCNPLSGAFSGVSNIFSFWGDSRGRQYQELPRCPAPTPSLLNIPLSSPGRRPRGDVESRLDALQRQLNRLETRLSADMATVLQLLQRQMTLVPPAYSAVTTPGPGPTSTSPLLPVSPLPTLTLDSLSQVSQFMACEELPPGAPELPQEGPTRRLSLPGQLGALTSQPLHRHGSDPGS

| Structure (SMILES) | hERG current change (%, negative = inhibition) at 1uM [%] |
| --- | --- |
| Cc1cccc(NC(=O)CNC(=O)COc2cc(F)ccc2[N+](=O)[O-])c1C | 15.4 |
| COc1cccc(C(=O)NNS(=O)(=O)c2ccc(C)cc2)c1 | 13 |
| CCN(CC)CCN(Cc1cc2cc(C)ccc2[nH]c1=O)C(=O)Nc1ccccc1OC | -22.2 |
| Cc1ccccc1-[n+]1c(-c2ccccc2)cc(-c2ccccc2)cc1-c1ccccc1.[O-][Cl+3]([O-])([O-])[O-] | -55.8 |
| O=S(=O)(Nc1cc(S(=O)(=O)N2CCOCC2)ccc1N1CCOCC1)c1ccc2c(c1)OCCO2 | 28.4 |
| Cc1nc2sc(C(c3cccs3)N3CCN(Cc4ccccc4)CC3)c(O)n2n1 (centres unmarked) | -50.1 |
| CCN(CC)CCCNC(=O)COc1ccc2oc3c(c2c1)CCCC3.Cl | 6.07 |
| COc1ccc(S(=O)(=O)NCC(c2cccnc2)N2CCN(Cc3ccccc3)CC2)cc1C (centres unmarked) | -65.5 |
| CC(=O)Nc1ncc(Cc2cccc(Cl)c2)s1 | 9.23 |
| COc1cccc(C(=O)NC2CC3CCCC(C2)N3S(=O)(=O)c2ccccc2)c1 (centres unmarked) | -8.93 |
| COc1cc2ncc(C(=O)c3ccccc3)c(N3CCN(Cc4ccccc4)CC3)c2cc1OC | 8.52 |
| Cc1ccc(C(=O)N/C(=C\c2cccs2)C(=O)NCc2ccncc2)cc1 | -38.5 |
| CN1C2C=C(N(CCc3ccccc3)C(=O)c3ccc(Cl)cc3)CC1CC2.Cl (centres unmarked) | -19.7 |
| CC1CCN(CCCCOc2ccccc2F)CC1.O=C(O)C(=O)O | 7.61 |
| CN1C(=O)c2ccccc2C(C(=O)O)C1c1cccc(Cl)c1 (centres unmarked) | 8.65 |
| CCn1nc(NC(=O)COC)c2cc3cc(C)ccc3nc21 | 9.09 |
| CC(=O)Nc1ccc(/C=N/NC(=O)CCN2CCN(c3ccccc3)CC2)cc1 | 5.44 |
| COc1ccc(F)cc1C(=O)C1CCCN(Cc2ccc(Oc3ncccn3)cc2)C1 (centres unmarked) | -34.8 |
| CCOC(=O)C1CCN(C(=O)c2cc3c(C)cc(C)cc3[nH]2)CC1 | 12 |
| CN(C)CCCN(C(=O)c1sc2ccccc2c1Cl)c1nc2c(F)cccc2s1.Cl | 8.6 |
| COc1ccccc1N1CCN(S(=O)(=O)c2cc(Br)cnc2N)CC1 | 15.3 |
| CN(CC(=O)Nc1ccc(Cl)c(C(F)(F)F)c1)C(=O)c1cn2ccccc2n1 | 5.27 |
| COc1ccccc1C(=O)C1CCCN(Cc2ccc(Oc3ncccn3)cc2)C1 (centres unmarked) | -0.388 |
| O=C(Nc1cccc(C(F)(F)F)c1)c1csc(-c2ccncc2)n1 | -82.4 |

| Structure (SMILES) | hERG current change (%, negative = inhibition) at 1uM [%] |
| --- | --- |
| CCOC(=O)N1CCC(N2CCCC(C(=O)c3cccc(OC)c3)C2)CC1 (centres unmarked) | -13.2 |
| CC(=O)c1ccc(N2CCN(CC(=O)Nc3ccccc3C(=O)NC3CC3)CC2)c(F)c1 | -5.91 |
| COCC(C)n1c(C)cc(C(=O)CSc2nnnn2C2CCCC2)c1C (centres unmarked) | 5.12 |
| CC1OC2(OC1C)C(=O)Nc1ccccc12 (centres unmarked) | 6.93 |
| CSc1ccc(CN2CCC(Oc3cccc(C(=O)N4CCCC4)c3)CC2)cc1 | -36.7 |
| CN(C)C(=S)Nc1ccc(Br)cc1Cl | 7.39 |
| CN1CCN(c2ccc(Cl)cc2NC(=O)CCN2C(=O)c3ccccc3C2=O)CC1 | 6.75 |
| Cc1ccc(S(=O)(=O)NCC2CCC(C(=O)NCCCN3CCCC3=O)CC2)cc1 (centres unmarked) | 11.2 |
| CCOc1ccc(N=C2NC(=O)CS2)cc1 | 11.1 |
| Cc1nc2c(ccc3nc(NC(=O)c4ccc(S(=O)(=O)N(C)C)cc4)sc32)s1 | 16.4 |
| O=C(NCc1cccnc1)c1ccc(CS(=O)(=O)Cc2ccc(Cl)cc2)o1 | 3.03 |
| O=C1c2ccccc2C(=O)N1CCSc1nnc(-c2ccco2)n1Cc1ccccc1 | -51.1 |
| N#Cc1cc2c(nc1SCC(=O)NCc1ccc3c(c1)OCO3)CCCCC2 | 1.91 |
| Cc1cc(C)nc(SCC(=O)N(C)CC(=O)Nc2c(Cl)cccc2Cl)n1 | 7.52 |
| O=C(O)c1ccccc1C(=O)Nc1ccc(Br)c(C(F)(F)F)c1 | 2.61 |
| CCOC(=O)C1(Cc2ccc(Cl)cc2)CCN(Cc2cn(CC)nc2C)CC1 | -28.5 |
| COc1ccccc1/C=C/CN1CCCC(CCC(=O)NCc2ccc(F)c(F)c2)C1 (centres unmarked) | -26.2 |
| Cc1c(CCOC(=O)c2ccccc2)sc[n+]1CC(=O)c1ccc(Br)cc1.[Br-] | -82.8 |
| CCOc1ccc(N2CC(C(=O)Nc3ccccc3N3CCOCC3)CC2=O)cc1 (centres unmarked) | 4.41 |
| CCS(=O)(=O)N1CCN(c2ccnc3cc(Cl)ccc23)CC1 | -67.4 |
| COc1cccc(NC(=S)N(CCCN2CCCC(C)C2)Cc2cccs2)c1 (centres unmarked) | -30.2 |
| COc1ccc2nc3ccccc3nc2c1NC(=O)c1ccccc1Cl | -1.38 |
| NC(=O)CSc1nc(-c2ccccc2)c(-c2ccccc2)o1 | 8.48 |
| COc1cc(C(CCN2CCCCC2)c2c(OC)cc(OC)c3c(C)cc(=O)oc23)cc(OC)c1OC (centres unmarked) | -96.3 |

| Structure (SMILES) | hERG current change (%, negative = inhibition) at 1uM [%] |
| --- | --- |
| OCCC1CN(Cc2nc(-c3ccccc3)cs2)CCN1Cc1ccc(F)cc1 (centres unmarked) | -47.1 |
| Cc1ccc2nc3c(cc(C(=O)NCc4ccco4)c(=N)n3C3CCCC3)c(=O)n2c1 | -83.2 |
| COC(=O)C1=C(N)Oc2cc(N(C)C)ccc2C1c1ccccc1OC (centres unmarked) | -84.1 |
| CCc1ccccc1NNC(=O)c1snnc1C | 1.7 |
| COc1ccc(-c2noc3c2-c2nc(-c4ccccc4C)sc2CC3)cc1 | 15.4 |
| Cc1ccc(NC(=S)NNC(=O)C2CC2c2ccc(C)cc2)cc1 (centres unmarked) | -10.4 |
| COc1ccc(N2CCN(C(=O)CC34CC5CC(CC(C5)C3)C4)CC2)c([N+](=O)[O-])c1 | 10.3 |
| CCc1ccc2c(CN3CCOCC3)cc(=O)oc2c1 | -4.5 |
| CC(C)(C)Sc1ccc([N+](=O)[O-])cc1C(=O)Nc1ccncc1 | 0.86 |
| Cc1cc(C)c2nc(C(F)(F)F)nc(NCCCN3CCOCC3)c2c1 | 9.96 |
| C=CCN=C1SC(C)C(=O)N1S(=O)(=O)c1ccccc1 (centres unmarked) | 4.31 |
| CCCCn1c(SCC(=O)NC2CCCC2)nc2ccccc2c1=O | 4.94 |
| Cc1ccc(OCC(O)Cn2c3ccccc3c3ccccc32)cc1 (centres unmarked) | 16.8 |
| CN(C)Cc1ccc(-c2nc3cccc4c3n2CCNC4=O)cc1 | -0.249 |
| CCOC(=O)C1CCN(Cc2cn[nH]c2-c2ccccc2)CC1.O=C(O)C(=O)O | 14.2 |
| COc1ccccc1C(=O)C1CCCN(C(=O)c2cccc(-n3cccn3)c2)C1 (centres unmarked) | 9.07 |
| COc1ccc(CN2CCC(C(=O)N(C)CCc3ccc(OC)c(OC)c3)CC2)c(OC)c1.O=C(O)C(=O)O | -18 |
| COc1ccc(CN2CCN(Cc3ccccc3F)CC2)c(OC)c1.O=C(O)C(=O)O | -36 |
| N=c1c(C(=O)NCCN2CCOCC2)cc2c(=O)n3ccccc3nc2n1Cc1ccc(F)cc1 | -19.2 |
| COc1ccc(C(=O)N2CCN(C3CCC(c4ccccc4)CC3)CC2)cc1OC (centres unmarked) | -60.4 |
| CC(=O)NS(=O)(=O)c1ccc(NC(=O)CC(C)c2ccccc2)cc1 (centres unmarked) | 2.97 |
| C=CCOc1ccccc1CN1CCCCCC1 | 11.6 |
| O=C(NCC1CCN(C(=O)c2cccc([N+](=O)[O-])c2)CC1)c1cccc([N+](=O)[O-])c1 | -5.98 |
| O=C(OCC(=O)N1CCOCC1)c1cnc(Cl)c(Cl)c1 | -0.0536 |

| Structure (SMILES) | hERG current change (%, negative = inhibition) at 1uM [%] |
| --- | --- |
| O=C(c1ccco1)N1CCN(C(=O)C2CC(c3ccc(Cl)cc3)=NO2)CC1 (centres unmarked) | -66.5 |
| Cc1ccc2nc(N3CCN(C)CC3)c(C#N)cc2c1 | -10 |
| COc1ccc(C2SCC(=O)N2CCc2ccc(OC)c(OC)c2)cc1 (centres unmarked) | -1.68 |
| COc1ccc(C(=O)c2c3ccc(C(F)(F)F)cc3[n+]([O-])n2CCCC(N)=O)cc1 | -21.6 |
| COc1ccc(CCNC(=O)c2cnc3ccccn3c2=O)cc1 | -1.13 |
| CS(=O)(=O)N1CCN(c2ccccc2NC(=O)c2cc(Br)ccc2Cl)CC1 | -1.64 |
| Cc1cc(=O)c(C(=O)O)nn1-c1cccc(C(F)(F)F)c1 | -78.9 |
| COc1cccc(OCc2cc(C(=O)NCc3cnc4ccccn34)no2)c1 | 3.98 |
| Cc1cccc(CCNCc2cc3ccc(C)cc3[nH]c2=O)c1 | -54.6 |
| CCCc1ccc2c(N)c(C#N)sc2n1 | 1.34 |
| Cc1ccc(COc2coc(CN3CCN(C(=O)c4ccco4)CC3)cc2=O)cc1 | -16.4 |
| Cc1ccc(CC(=O)N2CCN(c3ccc([N+](=O)[O-])cc3)CC2)cc1 | -30.4 |
| Cc1ccc(C(=O)N/C(=C/c2ccc(Cl)cc2)C(=O)N2CCOCC2)cc1 | -9.41 |
| CCN(CC)CCSc1nc2ccccc2n1Cc1ccccc1.Cl | -79 |
| Cc1ccc(Cl)cc1N1CCN(C(=O)Cc2cn(C)c3ccccc23)CC1 | 13.8 |
| CC(=O)N1N=C(c2ccc(Br)cc2)CC1c1cn(C)c2ccccc12 (centres unmarked) | 9.41 |
| Cn1cc(CN2CCC(n3nccc3NC(=O)c3ccccc3Cl)CC2)cn1 | -4.32 |
| Cc1ccc(-c2nn(-c3ccccc3)cc2/C=N/n2c(-c3cccs3)n[nH]c2=S)cc1 | 15 |
| N#Cc1ccc(CN2CCN(C(=O)CCNS(=O)(=O)c3ccc(F)c(F)c3)CC2)cc1 | -62.3 |
| CC(C)n1c(=N)c(C(=O)NCCc2ccccc2)cc2c(=O)n3ccccc3nc21 | -78.6 |
| CCOc1ccc(CN2CCN(Cc3cccn3-c3cccnc3)CC2CCO)cc1 (centres unmarked) | -86.3 |
| COc1ccc(-c2[nH]ncc2CN2CCN(c3ccccn3)CC2)c(OC)c1 | 2.51 |
| OC(CN1CCN(Cc2ccccc2)CC1)c1ccccc1 (centres unmarked) | 0.933 |
